Experimental data from PubChem BioAssay AID488969 (Vanderbilt High Throughput Screening Facility, 2010).
In all, about 110,000 compounds were measured (“z-score”: median about -0.1, highest 2% from about 2 on). The sample as a whole holds a higher share of the highest values than the screen did. The source made the active and inactive calls.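 How the source made its calls: active means z-score in the third read window above 3 or below -3; inactive means the rest.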

Target: Metabotropic glutamate receptor 8 (Rattus norvegicus) (UniProt P70579)
Sequence (P70579 whole entry, looked up): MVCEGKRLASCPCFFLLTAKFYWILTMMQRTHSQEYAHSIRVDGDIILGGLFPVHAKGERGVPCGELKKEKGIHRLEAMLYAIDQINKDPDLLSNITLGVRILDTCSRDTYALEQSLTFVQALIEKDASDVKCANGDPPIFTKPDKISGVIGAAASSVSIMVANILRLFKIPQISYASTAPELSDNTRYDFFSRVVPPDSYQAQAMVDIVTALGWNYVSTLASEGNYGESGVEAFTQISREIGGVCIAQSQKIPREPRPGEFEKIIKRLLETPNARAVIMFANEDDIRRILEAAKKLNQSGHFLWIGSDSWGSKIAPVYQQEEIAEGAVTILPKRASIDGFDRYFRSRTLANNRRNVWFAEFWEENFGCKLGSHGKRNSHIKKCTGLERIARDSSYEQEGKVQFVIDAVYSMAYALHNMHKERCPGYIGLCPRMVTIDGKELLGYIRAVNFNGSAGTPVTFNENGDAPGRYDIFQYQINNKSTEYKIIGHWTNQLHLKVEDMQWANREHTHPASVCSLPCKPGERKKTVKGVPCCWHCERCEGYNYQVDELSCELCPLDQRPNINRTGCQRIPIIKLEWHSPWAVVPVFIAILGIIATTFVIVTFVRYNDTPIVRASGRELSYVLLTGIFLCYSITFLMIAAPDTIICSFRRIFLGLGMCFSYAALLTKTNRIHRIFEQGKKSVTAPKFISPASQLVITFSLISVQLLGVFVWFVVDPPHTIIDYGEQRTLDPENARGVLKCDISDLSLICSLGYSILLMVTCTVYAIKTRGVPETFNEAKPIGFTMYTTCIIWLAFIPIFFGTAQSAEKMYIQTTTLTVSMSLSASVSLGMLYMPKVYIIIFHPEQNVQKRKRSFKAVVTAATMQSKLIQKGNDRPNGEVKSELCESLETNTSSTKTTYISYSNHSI
Experiment: mGluR8 Gi/Go-coupled signaling modulation – cell-based, rat, thallium flux, HTS, primary screen (AID 488969)
Settings: HEK293 rat mGluR8, GIRK (G protein-gated inwardly rectifying potassium channel) thallium flux, FluoZin2; at 10 µM; stronger effect = higher value; submaximal glutamate (EC20) added with thallium

Q: c1cncc(-c2nc3ccccc3[nH]2)c1 was tested. Which z-score did it give?
A: Its z-score is -0.186.

Q: With C=CCN1CCN(C(c2ccc(Cl)cc2)c2nnnn2CCc2ccc(OC)c(OC)c2)CC1 (centres undefined) as the compound, how does the z-score read?
A: Its z-score is 2.29.

Q: With O=C(CN=C1NC(=O)C(c2ccccc2)(c2ccccc2)N1)NCc1ccc(F)cc1 as the compound, how does the z-score read?
A: Its z-score is -0.114.

Q: O=C(NC(=S)Nc1ccc(N2CCCCC2)cc1)c1cccs1 was tested. Which z-score did it give?
A: The z-score was 11 (active).

Q: How did the z-score turn out when CCC(C)NC(=O)CSc1nc2c(sc3ccccc32)c(=O)n1CCCN1CCOCC1 (centres undefined) was run?
A: Its z-score is 0.452.

Q: O=C(COc1ccccc1Cl)NCCCN1CCOCC1 was tested. Which z-score did it give?
A: Its z-score is 1.3.

Q: With CC1CCc2nc(NC(=O)CN3CCOCC3)sc2C1 (centres undefined) as the compound, how does the z-score read?
A: Its z-score is -0.313.

Q: How did the z-score turn out when CCOc1ccc(N=Cc2c(C)[nH]n(-c3nc4ccccc4[nH]3)c2=O)cc1 was run?
A: Its z-score is 0.0911.

Q: How did the z-score turn out when Cc1ccc(OCC(=O)N/N=C/c2cn(Cc3ccccc3)c3ccccc23)cc1 was run?
A: The z-score was -0.188.

Q: For O=C(O)CCC(=O)N1N=C(c2c(-c3ccccc3)c3cc(Cl)ccc3[nH]c2=O)CC1c1ccco1 (centres undefined), which z-score is on record?
A: The z-score was -0.219.

Q: How did the z-score turn out when CCN(c1ccccc1)S(=O)(=O)c1cc(C(=O)Nc2cccc(Cl)c2)ccc1F was run?
A: Its z-score is -0.0119.

Q: With O=C(NC(=S)Nc1cc([N+](=O)[O-])ccc1Cl)c1ccccc1 as the compound, how does the z-score read?
A: Its z-score is 12.9 (active).

Q: For CC(/C=N/n1c(-c2ccccc2)n[nH]c1=S)=C\c1ccco1, which z-score is on record?
A: The z-score was 6.02 (active).

Q: Which z-score does the source give for CC1CC(C)CN(C(=S)Nc2ccc(SC(F)F)cc2)C1 (centres undefined) here?
A: Its z-score is 6.63 (active).

Q: For Cc1ccc(NCCC(=O)c2ccc(Cl)cc2)cc1, which z-score is on record?
A: The z-score was -0.27.

Q: Cc1[nH]n(-c2ccccc2)c(=O)c1/C=N\NC(=O)C1COc2ccccc2O1 (centres undefined) was tested. Which z-score did it give?
A: The z-score was -0.0839.

Q: COc1ccc(-c2nnc(NC(=O)c3ccc(F)cc3)o2)cc1 was tested. Which z-score did it give?
A: The z-score was 5.46 (active).

Q: Which z-score does the source give for Cc1ccc(-c2nc3ccccn3c2NC(=O)c2ccco2)cc1 here?
A: The z-score was 0.65.

Q: How did the z-score turn out when O=C(Cc1c(F)cccc1Cl)N1CCCC1 was run?
A: Its z-score is 0.183.

Q: With COC(=O)c1ccc2nc(Nc3nc4c(F)cc(F)cc4s3)sc2c1 as the compound, how does the z-score read?
A: Its z-score is 1.56.

Q: Cc1cc(/C=C2\C(=N)N3C(SCc4ccccc4)=NSC3=NC2=O)c(C)n1Cc1ccccc1 was tested. Which z-score did it give?
A: Its z-score is 0.143.

Q: Cc1onc(-c2ccccc2)c1C(=O)Nc1sc2c(c1C#N)CCC(C)C2 (centres undefined) was tested. Which z-score did it give?
A: The z-score was 0.289.

Q: COc1ccccc1Nc1nc(N)nc(CN2CCC(Cc3ccccc3)CC2)n1 was tested. Which z-score did it give?
A: Its z-score is 0.165.

Q: With O=C(Nc1ccc(Cc2ccncc2)cc1)C1CCC(N2C(=O)C3C4C=CC(C5CC45)C3C2=O)CC1 (centres undefined) as the compound, how does the z-score read?
A: Its z-score is -0.424.

Q: With COc1cc(NC(=O)C(=O)NNC(=O)C2CCCCC2)c(OC)cc1Cl as the compound, how does the z-score read?
A: Its z-score is 3.98 (active).

Q: Which z-score does the source give for Cc1c(C(=O)NN)nc2ccccn12 here?
A: The z-score was -0.145.

Q: With CCC(=O)Nc1ccc(NC(=S)Nc2ccccc2)cc1 as the compound, how does the z-score read?
A: The z-score was -0.362.

Q: Cc1cc(OCC(=O)Nc2ccc(F)c(F)c2)nc(C(C)C)n1 was tested. Which z-score did it give?
A: Its z-score is 0.156.

Q: O=C(COc1ccccc1Cl)Nc1nc(-c2cccs2)cs1 was tested. Which z-score did it give?
A: The z-score was 0.4.

Q: For COc1ccc(NC(=O)C2CCN(C(=O)c3cccs3)CC2)cc1, which z-score is on record?
A: The z-score was 0.195.

Q: How did the z-score turn out when CC(=O)C(Sc1ccc2nnc(-c3ccc(C)cc3)n2n1)C(C)=O was run?
A: The z-score was 1.78.

Q: How did the z-score turn out when O=C1c2oc3ccc(Cl)cc3c(=O)c2C(c2ccco2)N1CCN1CCOCC1 (centres undefined) was run?
A: The z-score was 0.841.

Q: For COCCCn1c(SCc2nnc(-c3ccccc3)o2)nc2sc3c(c2c1=O)CCC3, which z-score is on record?
A: Its z-score is -0.256.

Q: With COC(=O)Nc1sc2c(c1C(=O)N1CCOCC1)CCC(C)C2 (centres undefined) as the compound, how does the z-score read?
A: The z-score was 0.0522.

Q: O=C(CNC(=O)C12CC3CC(CC(C3)C1)C2)N1CCN(S(=O)(=O)c2cccs2)CC1 was tested. Which z-score did it give?
A: Its z-score is -0.178.

Q: Which z-score does the source give for CCCn1c(SCC(N)=O)nc2c(c1=O)C1(CCCC1)Cc1ccccc1-2 here?
A: The z-score was -0.333.

Q: With COc1ccc2c(c1)-c1c(sn(-c3ccccc3)c1=S)C(C)(C)N2 as the compound, how does the z-score read?
A: Its z-score is -0.192.

Q: Which z-score does the source give for Cc1cccc(C(=O)NC(=S)Nc2ccc(S(=O)(=O)N(C)c3ccccc3)cc2)c1 here?
A: The z-score was 1.39.

Q: Which z-score does the source give for O=C(Nc1ccccc1)c1cnc2n(c1=O)CCS2 here?
A: The z-score was -0.146.

Q: N#Cc1cccc(Oc2ccc(-c3cnc4ccccc4n3)cc2)c1C#N was tested. Which z-score did it give?
A: The z-score was 0.258.

Q: For CC/C(=N\NC(=S)Nc1cc(C)ccc1C)c1ccc(OC(F)F)cc1, which z-score is on record?
A: Its z-score is 3.47 (active).

Q: With CCOc1ccc(/C=C2/C(=O)N(c3ccc(OC)cc3)C(=S)N2CC(=O)OC)cc1OCC as the compound, how does the z-score read?
A: Its z-score is 0.273.

Q: Nc1ccccc1SCC(=O)Nc1ccc(N2CCOCC2)cc1 was tested. Which z-score did it give?
A: Its z-score is 2.53.

Q: Which z-score does the source give for O=C(CN1C(=O)c2ccccc2C1=O)Nc1sc2c(c1C(=O)NCC1CCCO1)CCC2 (centres undefined) here?
A: Its z-score is 4.33 (active).

Q: With Cc1ccc(NS(=O)(=O)c2cc([N+](=O)[O-])ccc2NNC(=S)Nc2cccc(Cl)c2)c(C)c1 as the compound, how does the z-score read?
A: The z-score was -0.12.

Q: How did the z-score turn out when Fc1ccc2nc(-c3ccccc3)nc(SCc3nnc(-c4ccccc4)o3)c2c1 was run?
A: Its z-score is 14.3 (active).

Q: With COc1ccc(-c2nn(-c3ccccc3)cc2C(=O)O)cc1OC as the compound, how does the z-score read?
A: Its z-score is 0.191.

Q: Cc1ccc2nsnc2c1S(=O)(=O)NC1CC1 was tested. Which z-score did it give?
A: The z-score was 0.516.

Q: Which z-score does the source give for Cc1ccc(S(=O)(=O)N2CCC(C(=O)NC3CCCCCC3)CC2)cc1 here?
A: Its z-score is -0.0732.

Q: Which z-score does the source give for COc1ccccc1OCC(O)Cn1c(=N)n(Cc2ccccc2)c2ccccc21 (centres undefined) here?
A: The z-score was 0.691.

Q: For C/C(=N\NC(=O)c1csc(C)c1C)c1ccco1, which z-score is on record?
A: The z-score was 0.816.

Q: Which z-score does the source give for C/C(CCC12CC3CC(CC(C3)C1)C2)=N\NC(N)=S here?
A: Its z-score is -0.636.

Q: How did the z-score turn out when CCCOC(=O)c1ccc(NS(=O)(=O)c2cccs2)cc1 was run?
A: The z-score was 0.0163.

Q: For CC(=O)Nc1ccc(NC(=O)CSc2ccc(C(F)(F)F)cc2[N+](=O)[O-])cc1, which z-score is on record?
A: Its z-score is -0.252.
